Tested on: Vero E6 infected with SARS-CoV-2
Assay: inhibition of SARS-CoV-2 cytopathic effect; higher = more antiviral protection, active = above 15
Conditions: 48 h

Measured: inhibition of SARS-CoV-2 cytopathic effect

NS(=O)(=O)c1cc2c(cc1Cl)N=CNS2(=O)=O [chlorothiazide]
inactive: 1 nM 0.29% | 8.33 nM 0% | 100 nM -0.95% | 833.33 nM -0.05% | 10000 nM -0.76%

Nc1nc2c(ccc3ccccc32)s1
inactive: 1 nM -0.98% | 8.33 nM -0.18% | 100 nM -1.85% | 833.33 nM -0.09% | 10000 nM -1.09%

NCCc1cc(O)c(O)cc1O [oxidopamine]
inactive: 1 nM -2.92% | 8.33 nM 0.45% | 100 nM -2.01% | 833.33 nM -2.87% | 10000 nM -3.37%

CC(C)N(CC[C@H](c1ccccc1)c1cc(CO)ccc1O)C(C)C [5-hydroxymethyl-tolterodine]
inactive: 1 nM -1.98% | 8.33 nM -1.4% | 100 nM -1.82% | 833.33 nM 2.8% | 10000 nM -3.28%

O=C(CNC(=O)c1ccc(Cl)cc1)NO [benurestat]
inactive: 1 nM -3.63% | 8.33 nM -2.49% | 100 nM -1.54% | 833.33 nM -0.58% | 10000 nM 0.4%

O=C(N[C@H]1CN2CCC1CC2)c1ccc2c(c1)OCCO2
inactive: 1 nM -2.13% | 8.33 nM -1.4% | 100 nM -0.74% | 833.33 nM -0.26% | 10000 nM -1.59%

COc1ccc(OC)c(C(O)C(C)N)c1 (stereo not given) [methoxamine]
inactive: 1 nM 0.07% | 8.33 nM -0.09% | 100 nM 1.61% | 833.33 nM 3.81% | 10000 nM 0.66%

CC(=O)N(CC(C)C(=O)O)c1c(I)cc(I)c(N)c1I (stereo not given) [iocetamic-acid]
inactive: 1 nM -1.3% | 8.33 nM 1.93% | 100 nM 1.81% | 833.33 nM 0.62% | 10000 nM 3.4%

N=C(N)NC(=O)c1cnccn1 [pyrazinoylguanidine]
inactive: 1 nM 0.04% | 8.33 nM -6.78% | 100 nM -2.28% | 833.33 nM -5.59% | 10000 nM -0.5%

CC(C)NCCCn1c(Sc2cc3c(cc2I)OCO3)nc2c(N)ncnc21
inactive: 1 nM -3.36% | 8.33 nM -0.68% | 100 nM -0.95% | 833.33 nM -7.21% | 10000 nM -3.3%

CNC(=O)c1ccc(Nc2ncc(C(F)(F)F)c(NCc3nccnc3N(C)S(C)(=O)=O)n2)cc1 [defactinib]
inactive: 1 nM -2.21% | 8.33 nM -4.25% | 100 nM -0.22% | 833.33 nM -2.59% | 10000 nM -4.28%

Fc1ccc(C(OCCN2CCN(CCCc3ccccc3)CC2)c2ccc(F)cc2)cc1 [vanoxerine]
inactive: 1 nM -2.38% | 8.33 nM -0.72% | 100 nM 2.06% | 833.33 nM -3.95% | 10000 nM -11.6%

CCc1[nH]c(=O)[nH]c1C(=O)c1ccncc1 [piroximone]
inactive: 1 nM -0.93% | 8.33 nM 5% | 100 nM 3.91% | 833.33 nM 3.62% | 10000 nM -1.11%

O=C(O)c1cc(O)c2c(c1)[C@H]([C@H]1c3cc(C(=O)O)cc(O)c3C(=O)c3c(O[C@@H]4O[C@H](CO)[C@@H](O)[C@H](O)[C@H]4O)cccc31)c1cccc(O[C@@H]3O[C@H](CO)[C@@H](O)[C@H](O)[C@H]3O)c1C2=O [sennoside-A]
inactive: 1 nM -3.2% | 8.33 nM 0% | 100 nM 0.82% | 833.33 nM 0.38% | 10000 nM -2.08%

CCOC(=O)COc1ccc2c(=O)cc(-c3ccccc3)oc2c1 [efloxate]
inactive: 1 nM -1.98% | 8.33 nM 0.67% | 100 nM 0.32% | 833.33 nM -1.24% | 10000 nM -0.78%

CC(C)(C)c1cc(C=C(C#N)C#N)cc(C(C)(C)C)c1O [tyrphostin-A9]
inactive: 1 nM 1.9% | 8.33 nM 1.44% | 100 nM 4.1% | 833.33 nM 8.55% | 10000 nM 6.42%

Fc1ccc(-c2cncc(CN3CCN(c4cccc5c4OCCO5)CC3)c2)cc1 [adoprazine]
inactive: 1 nM -1.19% | 8.33 nM -1.15% | 100 nM 2.28% | 833.33 nM 1.56% | 10000 nM 0.22%

O=C(O)c1cccc(-c2noc(-c3ccccc3F)n2)c1 [ataluren]
inactive: 1 nM -0.23% | 8.33 nM 0.96% | 100 nM 0.68% | 833.33 nM 2.99% | 10000 nM 2.92%

O=C(O)C1=CCCN(CCON=C(c2ccccc2)c2ccccc2)C1
inactive: 1 nM -1.65% | 8.33 nM 0.36% | 100 nM 0.96% | 833.33 nM 0.86% | 10000 nM 2.06%
